Screens: PubChem BioAssay, National Center for Advancing Translational Sciences (NCATS)
Cycloheximide cs: Cycloheximide Counterscreen for Small Molecule Inhibitors of Shiga Toxin; cell reporter, cycloheximide protein synthesis inhibition counterscreen; max response, %; hit rate 12% among 300,000; AID 2314, 2010; in the data active = max response mostly above about 13%, no sharp cut-off; inactive = mostly below about 14%; note: read at 38.3 µM for the half of the compounds with a filed dose; 0% is about no effect
Sm TGR block: qHTS Assay for the Inhibitors of Schistosoma Mansoni Peroxiredoxins | Schistosoma mansoni thioredoxin glutathione reductase (TGR), Q962Y6 | purified TGR, DTNB reduction, TNB absorbance 405 nm | Potency, µM (highest dose often 114 µM), for inactives: top-dose activity change, negative = inhibition, hits mostly inhibitors | hit rate 3% among 360,000 | AID 485364, 2010; note: potency is the fitted concentration of half-maximal effect; % is set by controls: 0 for no effect and ±100 for the full control effect; nearly all actives have a fitted effect of over 60% in size
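First, TGR (20 nM dispensed) and NADPH were mixed with compound. Second, a 15 min room-temperature incubation followed. Third, further NADPH and then DTNB were added to start the reaction. Finally, TNB absorbance was monitored kinetically.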
FBPA Giardia inh: qHTS Assay for Inhibitors of Fructose-1,6-bisphosphate Aldolase from Giardia Lamblia | A8B2U2 | purified Giardia FBPA | Potency, µM (series often up to 59.6 µM), inactives show at the top dose activity, negative = inhibition, usual class: inhibitors | hit rate 0.71% among 290,000 | AID 2451, 2010; note: potency is the fitted concentration of half-maximal effect; % is set by controls: 0 for no effect and ±100 for the full control effect; nearly all actives have a fitted effect of over 55% in size
Target sequence (A8B2U2 whole entry, looked up): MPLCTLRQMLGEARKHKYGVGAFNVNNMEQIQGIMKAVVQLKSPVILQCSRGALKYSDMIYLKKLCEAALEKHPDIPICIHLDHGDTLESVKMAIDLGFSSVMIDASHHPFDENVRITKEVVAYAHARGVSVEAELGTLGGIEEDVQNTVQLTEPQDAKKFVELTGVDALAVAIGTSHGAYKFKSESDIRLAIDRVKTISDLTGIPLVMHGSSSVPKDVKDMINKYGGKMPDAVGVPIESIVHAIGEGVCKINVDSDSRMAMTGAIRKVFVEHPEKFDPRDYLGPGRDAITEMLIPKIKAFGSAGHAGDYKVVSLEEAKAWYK
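Giardia FBPA (40 nM reagent) was preincubated 10 min at RT with compound (up to 57.5 uM final), then substrate plus GAPDH/TPI/NAD/arsenate coupling system with diaphorase/resazurin was added; resorufin fluorescence (525/598 nm) was read after 20 min.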
Tb PYK inh: qHTS of Trypanosoma Brucei Inhibitors; pyruvate kinase (Trypanosoma brucei), Q57TT1; TbPYK enzyme, Kinase-Glo Plus ATP luminescence, 45 min; Potency, µM (series often up to 76.8 µM), inactives show at the highest dose activity, negative = inhibition, most hits filed as inhibitors; hit rate 0.12% among 410,000; note: potency is the fitted concentration of half-maximal effect; % is set by controls: 0 for no effect and ±100 for the full control effect; nearly all actives have a fitted effect of over 50% in size
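Readout: single end-point luminescence (Kinase-Glo Plus, 10 min). Reaction conditions were TbPYK/substrate plus 130 uM ADP, 45 min at RT, pH 7.2 TEA buffer. No-enzyme wells served as controls, and data were normalized before concentration-response fitting.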
Shiga inhibitor: A qHTS for Small Molecule Inhibitors of Shiga Toxin. hit rate 9.2% among 290,000. inhibition, % at 38.7 µM. Vero cells, Shiga toxin protein synthesis inhibition reporter; in the data active = inhibition mostly above about 28%, no sharp cut-off; inactive = mostly below about 43%; note: 0% is about no effect
LmPK inhibitor: qHTS Assay for Inhibitors of Leishmania Mexicana Pyruvate Kinase (LmPK); purified LmPK, Kinase-Glo ATP luminescence, 1 h; hit rate 0.37% among 290,000; Potency, µM (top dose mostly 57.5 µM), for the others: at the top dose activity change, negative = inhibition, usual class: inhibitors; note: potency is the fitted concentration of half-maximal effect; % is set by controls: 0 for no effect and ±100 for the full control effect
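Kinase-Glo luminescence read after 1 h RT reaction of 0.1 nM LmPK with 0.5 mM PEP and 0.1 mM ADP. Activity scaled between uninhibited and enzyme-free controls.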
An asterisk follows results filed as active; [ ] = dose if it differs, or a comment. This excerpt belongs to a sample that is enriched for hits. Unless noted, calls come from the whole dose curve; as a rule, active = well fitted curve in the direction sought with a large enough effect; inconclusive = small, poorly fitted or top-dose-only effect, or another doubt; inactive = no such curve, though single readings can be large; an effect the other way counts as inactive or inconclusive.

For Oc1ccc(Cl)cc1-c1cc(-c2ccccc2)n[nH]1 the results were Cycloheximide cs 18*, Sm TGR block 7%, FBPA Giardia inh -2%, Tb PYK inh 0%, Shiga inhibitor 31 and LmPK inhibitor 11%.
For Cc1onc(-c2ccccc2)c1C(=O)N(Cc1ccco1)Cc1cccs1 the results were Cycloheximide cs 13, Sm TGR block 18µM*, FBPA Giardia inh inconclusive, Tb PYK inh 4%, Shiga inhibitor 25 and LmPK inhibitor 1%.
For CCCCOC(=O)Nc1nnc(CC)s1 the results were Cycloheximide cs 43*, Sm TGR block 0%, FBPA Giardia inh 0%, Tb PYK inh 0%, Shiga inhibitor 56* and LmPK inhibitor -3%.
Screening C/C(=N\NC(=O)c1ccccc1-n1cccc1)c1ccccn1 returned Tb PYK inh 3%.
For O=C(Cn1cc(C(=O)c2ccccc2F)c2ccccc21)NCc1ccco1 the results were Cycloheximide cs 12, Sm TGR block -8%, FBPA Giardia inh 3%, Tb PYK inh -3%, Shiga inhibitor -10 and LmPK inhibitor 4%.
For N=C1C(c2nc3ccccc3c(=O)[nH]2)=C(O)CN1CCc1ccccc1 the results were Cycloheximide cs 6, Sm TGR block -9%, FBPA Giardia inh 0%, Tb PYK inh -6%, Shiga inhibitor 10 and LmPK inhibitor 1%.
O=C(c1cc2c(s1)-c1ccccc1OC2)N1CCc2ccccc2C1 was read as Cycloheximide cs 87*, Sm TGR block -17%, FBPA Giardia inh 0%, Tb PYK inh 2%, Shiga inhibitor 56* and LmPK inhibitor -5%.
COc1ccccc1C(=O)NNC(=O)c1ccc2ccccc2c1O was read as Tb PYK inh 0%.
`Nc1ccc(-c2nnn(Cc3ccccc3F)n2)cc1` gave Cycloheximide cs 32*, Sm TGR block 12%, FBPA Giardia inh -3%, Tb PYK inh -1%, Shiga inhibitor 55* and LmPK inhibitor 1%.
`CCOc1ccccc1C(C(=O)NC1CCCC1)N(Cc1ccco1)C(=O)CNC(=O)c1ccco1` (stereo not drawn) gave Cycloheximide cs 12*, Sm TGR block 0%, FBPA Giardia inh 7%, Tb PYK inh 6%, Shiga inhibitor 13 and LmPK inhibitor 2%.
O=C(Cc1ccc(S(=O)(=O)N2CCOCC2)s1)Nc1ccc2c(c1)CCC2 was read as Cycloheximide cs -5, Sm TGR block 6%, FBPA Giardia inh -1%, Tb PYK inh 3%, Shiga inhibitor 48 and LmPK inhibitor 4%.
CC(=O)Nc1ccc(NC(=O)c2ccc(CSc3ccccc3)o2)cc1 was read as Cycloheximide cs 4, Sm TGR block 6%, FBPA Giardia inh 5%, Tb PYK inh 4%, Shiga inhibitor 13 and LmPK inhibitor 13%.
`S=C(NCc1ccccc1)NCc1cccc(Cl)c1` gave Cycloheximide cs 13, Sm TGR block -1%, Tb PYK inh -2%, Shiga inhibitor -4 and LmPK inhibitor -6%.
For CC(C(=O)NC1CCCCC1)N(Cc1ccc(F)cc1)C(=O)c1snc(C(N)=O)c1N (stereo not drawn) the results were Cycloheximide cs -8, Sm TGR block 6%, Tb PYK inh -12%, Shiga inhibitor -11 and LmPK inhibitor 1%.
CC(/C=N/n1c(-c2ccc(Cl)cc2)n[nH]c1=S)=C\c1ccco1 was read as Cycloheximide cs 6, Sm TGR block -18%, FBPA Giardia inh -3%, Tb PYK inh inconclusive, Shiga inhibitor -2 and LmPK inhibitor 3%.
`CCOC(=O)C1CCN(c2nc(C)cc(C)c2C#N)CC1` gave Cycloheximide cs 2, Sm TGR block 8%, FBPA Giardia inh 1%, Tb PYK inh 3%, Shiga inhibitor -6 and LmPK inhibitor 2%.
C/C(=N/NC(=O)CNC(=O)c1ccccn1)c1ccccc1 was read as Cycloheximide cs 10, Sm TGR block 6%, FBPA Giardia inh -4%, Tb PYK inh -7%, Shiga inhibitor 10 and LmPK inhibitor -1%.
CCOC(=O)c1ccc(NC(=O)C2CCCO2)cc1 (stereo not drawn) was read as Cycloheximide cs 32*, Sm TGR block -14%, FBPA Giardia inh 4%, Tb PYK inh 2%, Shiga inhibitor 55* and LmPK inhibitor -9%.
Screening CCOc1ccccc1NC(=O)C(=O)Nc1ccc2nc3n(c(=O)c2c1)CCCCC3 returned Sm TGR block 0% and Tb PYK inh 1%.
COc1cc(/C=C2\OC(=O)c3c(OC)cccc32)ccc1O was read as Cycloheximide cs 79*, Sm TGR block -7%, FBPA Giardia inh -10%, Tb PYK inh -1%, Shiga inhibitor 100* and LmPK inhibitor -5%.
`CN(C)/C=N/c1sc2c(c1C#N)CCCCC2` gave Cycloheximide cs 56*, Sm TGR block -13%, FBPA Giardia inh -1%, Tb PYK inh -7%, Shiga inhibitor 20* and LmPK inhibitor -2%.
For Cc1ccc([N+](=O)[O-])cc1N/C=C/C(=O)c1ccco1 the results were Cycloheximide cs 65*, Sm TGR block 18%, FBPA Giardia inh -12%, Tb PYK inh 3%, Shiga inhibitor 125* and LmPK inhibitor 3%.
C/C(=N\NC(=O)CC#N)c1cc2ccccc2oc1=O was read as Cycloheximide cs 16*, Sm TGR block -3%, FBPA Giardia inh 1%, Tb PYK inh -2%, Shiga inhibitor 29* and LmPK inhibitor 0%.
For COc1ccc(C(=O)Oc2cccc(/C=N/NC(N)=S)c2)cc1 the results were Cycloheximide cs 16*, Sm TGR block -6%, FBPA Giardia inh 3%, Tb PYK inh -5%, Shiga inhibitor 51* and LmPK inhibitor -2%.
For O=C(CN1CCOCC1)Nc1ccc2c(c1)OCCO2 the results were Cycloheximide cs 16*, Sm TGR block -2%, FBPA Giardia inh inconclusive, Tb PYK inh 25%, Shiga inhibitor 50* and LmPK inhibitor -6%.
For O=C(/C=C\c1ccco1)c1ccc(NC(=O)c2ccco2)cc1 the results were Cycloheximide cs 26*, Sm TGR block 4µM*, FBPA Giardia inh -6%, Tb PYK inh -17%, Shiga inhibitor 73 and LmPK inhibitor -4%.
For CCCc1ccc(OCC(O)CN2CCN(c3ccccn3)CC2)cc1 (stereo not drawn) the results were Cycloheximide cs -8, Sm TGR block 4%, Tb PYK inh -10%, Shiga inhibitor -5 and LmPK inhibitor -5%.
`CCOC(=O)N1CCN(S(=O)(=O)c2ccc(C(=O)N(CCCN(C)C)c3nc4ccc(OC)cc4s3)cc2)CC1` gave Cycloheximide cs -6, Sm TGR block 5%, FBPA Giardia inh -21%, Tb PYK inh 1%, Shiga inhibitor -7 and LmPK inhibitor -5%.
